In paper PMC7862700, “An all-to-all approach to the identification of sequence-specific readers for epigenetic DNA modifications on cytosine”:

Assays:
Assay in all cases: DAPPL (digital affinity profiling via proximity ligation, sequencing); 10 mM Tris-HCl pH 7.5, 50 mM NaCl, 1 mM DTT, 4% glycerol, room temperature, 30 min; GST-TFs on glutathione beads, 16-mer random dsDNA library, 0.1% formaldehyde crosslink after washing; high values mean tight binding
[1] = target: T1, FLI1 (Homo sapiens, UniProt Q01543 1-452); conditions: protein: recombinant; tags: N-terminal GST; dsDNA, one strand shown
T1 sequence: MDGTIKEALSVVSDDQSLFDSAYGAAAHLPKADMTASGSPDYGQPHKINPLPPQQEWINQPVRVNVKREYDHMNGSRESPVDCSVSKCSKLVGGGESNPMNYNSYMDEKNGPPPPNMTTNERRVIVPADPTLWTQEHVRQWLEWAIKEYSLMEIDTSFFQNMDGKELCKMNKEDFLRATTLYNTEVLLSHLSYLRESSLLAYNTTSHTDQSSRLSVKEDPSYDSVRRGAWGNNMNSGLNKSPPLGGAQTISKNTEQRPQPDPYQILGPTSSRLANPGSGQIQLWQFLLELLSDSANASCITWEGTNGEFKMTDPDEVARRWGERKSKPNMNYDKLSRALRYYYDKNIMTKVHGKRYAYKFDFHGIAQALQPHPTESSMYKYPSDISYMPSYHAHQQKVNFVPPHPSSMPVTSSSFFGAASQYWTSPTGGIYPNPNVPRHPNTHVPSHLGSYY
Outline: (§1)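 Binding signal is each hexamer's read frequency for a factor divided by its frequency in the tag-only sample. The factors were GST-fused human transcription factors from yeast, captured on glutathione beads, DNA-barcoded and pooled with that sample. Pools were incubated with 200 nmole of a random double-stranded 16-mer DNA library in Tris/NaCl/DTT/glycerol buffer at room temperature for 30 min, then washed, crosslinked with 0.1% formaldehyde, proximity-ligated with BsaI/T4 ligase (1 h, 37 °C), PCR-amplified and sequenced on an Illumina NextSeq500.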

[2] = target: T2, ELK1 (Homo sapiens, UniProt P19419 1-428); conditions: protein: recombinant; tags: N-terminal GST; dsDNA, one strand shown
T2 sequence: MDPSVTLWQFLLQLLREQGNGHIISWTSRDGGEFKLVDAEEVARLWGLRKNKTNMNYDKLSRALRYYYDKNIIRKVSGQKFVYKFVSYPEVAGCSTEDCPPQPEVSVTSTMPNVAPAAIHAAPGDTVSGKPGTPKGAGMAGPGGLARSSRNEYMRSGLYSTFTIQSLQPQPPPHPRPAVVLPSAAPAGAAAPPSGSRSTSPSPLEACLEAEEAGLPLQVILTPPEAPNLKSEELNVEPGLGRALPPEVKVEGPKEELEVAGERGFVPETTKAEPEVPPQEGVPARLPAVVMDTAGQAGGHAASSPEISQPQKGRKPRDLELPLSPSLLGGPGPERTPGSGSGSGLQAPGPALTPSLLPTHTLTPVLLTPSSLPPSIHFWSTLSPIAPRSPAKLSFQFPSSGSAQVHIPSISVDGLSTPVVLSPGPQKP
Outline: as §1

[3] = target: T3, GABPA (Homo sapiens, UniProt Q06546 1-454); conditions: protein: recombinant; tags: N-terminal GST; dsDNA, one strand shown
T3 sequence: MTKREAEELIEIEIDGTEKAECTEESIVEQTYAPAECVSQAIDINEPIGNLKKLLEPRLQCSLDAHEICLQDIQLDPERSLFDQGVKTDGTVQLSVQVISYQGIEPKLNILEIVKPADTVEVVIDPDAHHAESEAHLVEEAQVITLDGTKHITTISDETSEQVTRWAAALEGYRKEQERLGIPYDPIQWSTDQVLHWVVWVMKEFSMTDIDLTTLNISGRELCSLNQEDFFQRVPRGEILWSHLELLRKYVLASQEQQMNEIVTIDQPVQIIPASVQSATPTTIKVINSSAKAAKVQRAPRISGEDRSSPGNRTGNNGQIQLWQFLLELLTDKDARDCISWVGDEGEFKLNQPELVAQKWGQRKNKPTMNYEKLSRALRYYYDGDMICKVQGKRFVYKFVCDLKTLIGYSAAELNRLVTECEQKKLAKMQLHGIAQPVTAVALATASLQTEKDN
Outline: as §1

[4] = target: T4, ERG (Homo sapiens, UniProt P11308 1-479); conditions: protein: recombinant; tags: N-terminal GST; dsDNA, one strand shown
T4 sequence: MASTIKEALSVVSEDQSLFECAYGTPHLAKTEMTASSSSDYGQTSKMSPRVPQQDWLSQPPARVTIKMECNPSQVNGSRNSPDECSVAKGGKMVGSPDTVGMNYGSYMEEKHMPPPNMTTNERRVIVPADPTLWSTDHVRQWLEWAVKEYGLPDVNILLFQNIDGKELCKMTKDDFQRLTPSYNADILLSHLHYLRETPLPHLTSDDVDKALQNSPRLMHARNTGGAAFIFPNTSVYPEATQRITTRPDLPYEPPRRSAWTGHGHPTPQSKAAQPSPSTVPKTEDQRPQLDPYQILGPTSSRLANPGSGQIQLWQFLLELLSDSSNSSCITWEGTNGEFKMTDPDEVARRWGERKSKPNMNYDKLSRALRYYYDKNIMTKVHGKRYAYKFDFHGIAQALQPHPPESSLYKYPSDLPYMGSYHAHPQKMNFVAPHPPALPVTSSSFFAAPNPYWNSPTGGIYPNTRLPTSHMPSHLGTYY
Outline: as §1

[5] = target: ELF1 (Homo sapiens, UniProt P32519 1-619); conditions: protein: recombinant; tags: N-terminal GST; dsDNA, one strand shown
Outline: as §1

[6] = target: T5, EHF (Homo sapiens, UniProt Q9NZC4 1-300); conditions: protein: recombinant; tags: N-terminal GST; dsDNA, one strand shown
T5 sequence: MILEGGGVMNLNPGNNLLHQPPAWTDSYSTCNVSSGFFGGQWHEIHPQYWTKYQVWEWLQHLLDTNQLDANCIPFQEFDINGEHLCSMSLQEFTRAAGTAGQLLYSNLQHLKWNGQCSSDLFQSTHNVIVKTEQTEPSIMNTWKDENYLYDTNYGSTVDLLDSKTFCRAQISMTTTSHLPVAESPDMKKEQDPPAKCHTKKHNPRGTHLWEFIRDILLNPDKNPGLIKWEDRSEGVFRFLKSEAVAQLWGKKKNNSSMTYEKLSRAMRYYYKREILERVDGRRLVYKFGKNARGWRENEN
Outline: as §1

[7] = target: SPI1 (Homo sapiens, UniProt P17947 1-270); conditions: protein: recombinant; tags: N-terminal GST; dsDNA, one strand shown
Outline: as §1

[8] = target: SPIB (Homo sapiens, UniProt Q01892 1-262); conditions: protein: recombinant; tags: N-terminal GST; dsDNA, one strand shown
Outline: as §1

[9] = target: T6, ELK3 (Homo sapiens, UniProt P41970 1-407); conditions: protein: recombinant; tags: N-terminal GST; dsDNA, one strand shown
T6 sequence: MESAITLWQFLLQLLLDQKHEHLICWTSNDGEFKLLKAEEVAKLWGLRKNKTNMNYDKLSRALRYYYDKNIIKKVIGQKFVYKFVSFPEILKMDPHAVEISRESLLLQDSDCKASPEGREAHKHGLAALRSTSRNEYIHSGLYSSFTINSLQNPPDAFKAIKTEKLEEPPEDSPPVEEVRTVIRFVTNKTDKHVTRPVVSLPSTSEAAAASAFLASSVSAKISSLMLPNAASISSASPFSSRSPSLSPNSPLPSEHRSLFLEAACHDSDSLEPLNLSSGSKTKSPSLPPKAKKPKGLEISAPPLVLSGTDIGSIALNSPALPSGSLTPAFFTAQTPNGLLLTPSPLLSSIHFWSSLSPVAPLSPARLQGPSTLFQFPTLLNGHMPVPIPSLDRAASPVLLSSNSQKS
Outline: as §1

[10] = target: T7, FEV (Homo sapiens, UniProt Q99581 1-238); conditions: protein: recombinant; tags: N-terminal GST; dsDNA, one strand shown
T7 sequence: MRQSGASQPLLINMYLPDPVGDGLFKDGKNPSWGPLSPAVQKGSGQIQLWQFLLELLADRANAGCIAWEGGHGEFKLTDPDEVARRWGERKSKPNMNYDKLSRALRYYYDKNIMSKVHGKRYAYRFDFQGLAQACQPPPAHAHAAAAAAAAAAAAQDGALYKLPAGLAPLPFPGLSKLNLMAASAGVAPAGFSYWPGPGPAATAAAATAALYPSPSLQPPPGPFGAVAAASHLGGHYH
Outline: as §1

[11] = target: ETV5 (Homo sapiens, UniProt P41161 1-510); conditions: protein: recombinant; tags: N-terminal GST; dsDNA, one strand shown
Outline: as §1

[12] = target: HSF1 (Homo sapiens, UniProt Q00613 1-529); conditions: protein: recombinant; tags: N-terminal GST; chain copies: 3; dsDNA, one strand shown
Outline: as §1

[13] = target: T8, SPIC (Homo sapiens, UniProt Q8N5J4 1-248); conditions: protein: recombinant; tags: N-terminal GST; dsDNA, one strand shown
T8 sequence: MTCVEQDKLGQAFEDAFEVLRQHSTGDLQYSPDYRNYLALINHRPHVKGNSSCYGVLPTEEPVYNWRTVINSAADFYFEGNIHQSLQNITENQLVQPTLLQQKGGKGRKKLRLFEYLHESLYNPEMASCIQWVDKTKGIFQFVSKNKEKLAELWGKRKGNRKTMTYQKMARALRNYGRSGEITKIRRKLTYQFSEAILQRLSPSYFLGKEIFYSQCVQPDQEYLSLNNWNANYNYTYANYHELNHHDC
Outline: as §1

[14] = target: ELF4 (Homo sapiens, UniProt Q99607 1-663); conditions: protein: recombinant; tags: N-terminal GST; dsDNA, one strand shown
Outline: as §1

[15] = target: T9, ELK4 (Homo sapiens, UniProt P28324-2 1-405); conditions: protein: recombinant; tags: N-terminal GST; dsDNA, one strand shown
T9 sequence: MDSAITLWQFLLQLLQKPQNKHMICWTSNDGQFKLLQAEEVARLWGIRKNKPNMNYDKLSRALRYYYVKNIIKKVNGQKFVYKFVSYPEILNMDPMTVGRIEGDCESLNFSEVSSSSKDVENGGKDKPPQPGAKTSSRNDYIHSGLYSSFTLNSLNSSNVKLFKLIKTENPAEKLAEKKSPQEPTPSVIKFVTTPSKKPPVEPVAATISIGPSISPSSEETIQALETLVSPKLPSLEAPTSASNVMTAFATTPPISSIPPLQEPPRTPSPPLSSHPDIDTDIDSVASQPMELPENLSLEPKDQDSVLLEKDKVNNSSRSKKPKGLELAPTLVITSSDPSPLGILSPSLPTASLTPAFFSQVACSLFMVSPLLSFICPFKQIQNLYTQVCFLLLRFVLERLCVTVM
Outline: as §1

[16] = target: T10, ETV2 (Homo sapiens, UniProt O00321 1-342); conditions: protein: recombinant; tags: N-terminal GST; dsDNA, one strand shown
T10 sequence: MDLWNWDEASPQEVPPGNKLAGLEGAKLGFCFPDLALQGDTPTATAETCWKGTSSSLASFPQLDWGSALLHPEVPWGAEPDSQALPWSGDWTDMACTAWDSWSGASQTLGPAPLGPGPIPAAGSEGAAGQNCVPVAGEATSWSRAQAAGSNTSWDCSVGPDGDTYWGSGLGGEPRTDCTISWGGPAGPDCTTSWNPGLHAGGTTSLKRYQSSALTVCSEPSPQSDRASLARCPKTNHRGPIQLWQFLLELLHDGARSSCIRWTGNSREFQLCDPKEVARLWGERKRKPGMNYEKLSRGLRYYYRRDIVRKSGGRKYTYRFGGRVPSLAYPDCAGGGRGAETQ
Outline: as §1

[17] = target: T11, ELF3 (Homo sapiens, UniProt P78545 1-371); conditions: protein: recombinant; tags: N-terminal GST; dsDNA, one strand shown
T11 sequence: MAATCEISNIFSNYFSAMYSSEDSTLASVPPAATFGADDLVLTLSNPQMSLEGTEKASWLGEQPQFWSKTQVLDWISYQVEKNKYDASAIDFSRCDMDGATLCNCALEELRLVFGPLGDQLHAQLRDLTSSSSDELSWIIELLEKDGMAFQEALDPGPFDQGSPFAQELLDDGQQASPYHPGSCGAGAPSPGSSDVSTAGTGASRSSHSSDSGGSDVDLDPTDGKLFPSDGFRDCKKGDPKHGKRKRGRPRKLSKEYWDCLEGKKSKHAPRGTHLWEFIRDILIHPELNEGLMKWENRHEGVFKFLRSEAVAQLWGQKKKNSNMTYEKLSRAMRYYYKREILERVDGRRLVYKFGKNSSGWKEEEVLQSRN
Outline: as §1

[18] = target: CRX (Homo sapiens, UniProt O43186 1-299); conditions: protein: recombinant; tags: N-terminal GST; dsDNA, one strand shown
Outline: as §1

[19] = target: ETV1 (Homo sapiens, UniProt P50549 1-477); conditions: protein: recombinant; tags: N-terminal GST; dsDNA, one strand shown
Outline: as §1

ETV1, sequence (P50549 whole entry): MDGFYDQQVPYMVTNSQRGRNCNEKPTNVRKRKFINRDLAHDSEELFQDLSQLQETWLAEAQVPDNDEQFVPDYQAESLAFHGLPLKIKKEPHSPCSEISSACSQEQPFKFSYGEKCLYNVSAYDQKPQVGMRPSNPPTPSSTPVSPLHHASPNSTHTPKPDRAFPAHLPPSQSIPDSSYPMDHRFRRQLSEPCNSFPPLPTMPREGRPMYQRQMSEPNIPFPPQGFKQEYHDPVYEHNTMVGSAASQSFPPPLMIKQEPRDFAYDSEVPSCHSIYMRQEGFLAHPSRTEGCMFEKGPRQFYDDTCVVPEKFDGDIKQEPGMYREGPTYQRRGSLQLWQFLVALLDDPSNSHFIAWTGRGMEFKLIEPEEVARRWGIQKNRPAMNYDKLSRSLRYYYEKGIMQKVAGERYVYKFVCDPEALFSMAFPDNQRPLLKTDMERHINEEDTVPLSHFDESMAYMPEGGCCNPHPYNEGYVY
CRX, sequence (O43186 whole entry): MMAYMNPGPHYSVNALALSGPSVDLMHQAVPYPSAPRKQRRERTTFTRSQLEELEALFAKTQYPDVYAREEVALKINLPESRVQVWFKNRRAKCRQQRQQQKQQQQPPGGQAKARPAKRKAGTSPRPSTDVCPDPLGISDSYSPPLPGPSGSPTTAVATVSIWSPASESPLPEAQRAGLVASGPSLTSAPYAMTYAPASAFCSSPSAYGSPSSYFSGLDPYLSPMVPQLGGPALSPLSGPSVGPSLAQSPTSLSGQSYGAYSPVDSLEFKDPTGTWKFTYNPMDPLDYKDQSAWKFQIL
ELF1, sequence (P32519 whole entry): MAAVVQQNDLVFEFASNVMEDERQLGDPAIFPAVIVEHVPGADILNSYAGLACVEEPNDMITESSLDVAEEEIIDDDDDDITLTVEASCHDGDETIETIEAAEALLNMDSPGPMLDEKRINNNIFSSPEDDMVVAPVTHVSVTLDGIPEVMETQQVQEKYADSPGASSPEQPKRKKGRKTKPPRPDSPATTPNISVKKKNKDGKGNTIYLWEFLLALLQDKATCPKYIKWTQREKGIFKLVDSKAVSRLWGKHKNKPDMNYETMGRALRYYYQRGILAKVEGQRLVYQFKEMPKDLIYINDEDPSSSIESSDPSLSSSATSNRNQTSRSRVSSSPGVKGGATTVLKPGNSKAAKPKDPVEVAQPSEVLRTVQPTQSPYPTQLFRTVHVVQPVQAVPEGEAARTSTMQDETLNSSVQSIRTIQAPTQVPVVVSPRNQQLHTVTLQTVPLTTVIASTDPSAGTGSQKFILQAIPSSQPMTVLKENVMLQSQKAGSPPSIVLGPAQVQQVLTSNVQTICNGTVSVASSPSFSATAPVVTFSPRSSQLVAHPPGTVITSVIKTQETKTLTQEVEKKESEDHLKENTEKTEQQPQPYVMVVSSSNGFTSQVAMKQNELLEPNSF
HSF1, sequence (Q00613 whole entry): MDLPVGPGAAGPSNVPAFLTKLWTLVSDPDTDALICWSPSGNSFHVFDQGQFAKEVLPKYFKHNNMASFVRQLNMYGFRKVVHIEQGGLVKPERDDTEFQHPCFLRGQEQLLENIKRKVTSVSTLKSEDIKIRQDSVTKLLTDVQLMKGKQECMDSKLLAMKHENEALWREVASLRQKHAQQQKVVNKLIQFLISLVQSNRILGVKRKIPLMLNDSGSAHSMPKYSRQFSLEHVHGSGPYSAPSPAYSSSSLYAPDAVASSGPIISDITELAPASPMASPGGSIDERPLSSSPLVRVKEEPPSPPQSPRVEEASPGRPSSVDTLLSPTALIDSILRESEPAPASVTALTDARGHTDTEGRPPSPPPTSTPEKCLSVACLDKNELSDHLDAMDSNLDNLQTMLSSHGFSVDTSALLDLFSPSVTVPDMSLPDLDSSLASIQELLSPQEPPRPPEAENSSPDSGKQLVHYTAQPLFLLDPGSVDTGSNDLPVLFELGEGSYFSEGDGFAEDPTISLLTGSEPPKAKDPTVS
ETV5, sequence (P41161 whole entry): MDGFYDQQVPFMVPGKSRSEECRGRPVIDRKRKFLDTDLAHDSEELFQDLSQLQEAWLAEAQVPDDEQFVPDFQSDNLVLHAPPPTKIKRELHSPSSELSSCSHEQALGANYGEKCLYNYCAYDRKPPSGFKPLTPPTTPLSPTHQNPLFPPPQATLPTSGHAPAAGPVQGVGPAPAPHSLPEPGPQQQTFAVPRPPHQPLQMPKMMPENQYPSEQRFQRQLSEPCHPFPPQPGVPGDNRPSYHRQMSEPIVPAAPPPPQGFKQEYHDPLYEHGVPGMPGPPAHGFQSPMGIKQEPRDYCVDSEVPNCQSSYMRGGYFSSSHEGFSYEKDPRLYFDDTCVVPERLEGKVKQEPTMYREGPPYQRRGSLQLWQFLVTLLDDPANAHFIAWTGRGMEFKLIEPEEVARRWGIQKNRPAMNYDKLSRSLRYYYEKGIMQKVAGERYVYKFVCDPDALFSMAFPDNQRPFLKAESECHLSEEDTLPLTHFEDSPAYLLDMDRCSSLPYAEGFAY
ELF4, sequence (Q99607 whole entry): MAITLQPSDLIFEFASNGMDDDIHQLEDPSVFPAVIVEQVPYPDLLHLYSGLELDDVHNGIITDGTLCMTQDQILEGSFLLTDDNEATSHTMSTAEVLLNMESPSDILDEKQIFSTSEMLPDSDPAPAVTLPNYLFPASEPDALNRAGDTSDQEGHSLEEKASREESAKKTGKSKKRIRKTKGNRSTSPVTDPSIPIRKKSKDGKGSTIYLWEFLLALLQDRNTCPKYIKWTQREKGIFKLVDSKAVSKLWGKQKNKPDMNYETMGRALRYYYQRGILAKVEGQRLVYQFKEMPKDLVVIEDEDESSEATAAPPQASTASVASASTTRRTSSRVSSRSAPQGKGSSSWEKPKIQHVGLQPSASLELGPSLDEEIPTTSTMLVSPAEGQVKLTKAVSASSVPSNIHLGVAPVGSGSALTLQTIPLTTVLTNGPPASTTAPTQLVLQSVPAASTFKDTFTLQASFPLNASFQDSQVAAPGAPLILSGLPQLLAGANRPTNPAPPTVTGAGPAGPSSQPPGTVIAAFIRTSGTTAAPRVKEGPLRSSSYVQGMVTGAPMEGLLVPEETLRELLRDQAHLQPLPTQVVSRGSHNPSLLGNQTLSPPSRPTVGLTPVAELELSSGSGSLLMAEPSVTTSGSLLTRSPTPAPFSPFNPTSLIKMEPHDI
SPIB, sequence (Q01892 whole entry): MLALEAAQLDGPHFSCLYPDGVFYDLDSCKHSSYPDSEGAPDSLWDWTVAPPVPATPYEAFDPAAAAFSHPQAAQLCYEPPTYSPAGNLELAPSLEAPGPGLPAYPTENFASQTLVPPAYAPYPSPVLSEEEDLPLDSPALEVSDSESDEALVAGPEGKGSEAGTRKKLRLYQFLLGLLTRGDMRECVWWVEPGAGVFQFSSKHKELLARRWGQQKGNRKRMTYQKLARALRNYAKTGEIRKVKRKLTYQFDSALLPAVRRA

TACCGA
binding signal [1]: 1.26 fold enrichment (6-mer frequency, TF over GST control)
binding signal [2]: 1.1 fold enrichment (6-mer frequency, TF over GST control)
binding signal [3]: 1.13 fold enrichment (6-mer frequency, TF over GST control)
binding signal [4]: 1.07 fold enrichment (6-mer frequency, TF over GST control)
binding signal [5]: 1.17 fold enrichment (6-mer frequency, TF over GST control)
binding signal [6]: 1.1 fold enrichment (6-mer frequency, TF over GST control)
binding signal [7]: 1.12 fold enrichment (6-mer frequency, TF over GST control)
binding signal [8]: 1.16 fold enrichment (6-mer frequency, TF over GST control)
binding signal [9]: 1.12 fold enrichment (6-mer frequency, TF over GST control)
binding signal [10]: 1.11 fold enrichment (6-mer frequency, TF over GST control)
binding signal [11]: 1.14 fold enrichment (6-mer frequency, TF over GST control)
binding signal [12]: 1.21 fold enrichment (6-mer frequency, TF over GST control)
binding signal [13]: 1.2 fold enrichment (6-mer frequency, TF over GST control)
binding signal [14]: 1.18 fold enrichment (6-mer frequency, TF over GST control)
binding signal [15]: 1.12 fold enrichment (6-mer frequency, TF over GST control)
binding signal [16]: 1.04 fold enrichment (6-mer frequency, TF over GST control)
binding signal [17]: 1.3 fold enrichment (6-mer frequency, TF over GST control)
binding signal [18]: 1.33 fold enrichment (6-mer frequency, TF over GST control)
binding signal [19]: 1.24 fold enrichment (6-mer frequency, TF over GST control)
